Experimental findings from publication PMC7862700, “An all-to-all approach to the identification of sequence-specific readers for epigenetic DNA modifications on cytosine” are described below.

What all share (assay): DAPPL (digital affinity profiling via proximity ligation, sequencing); 10 mM Tris-HCl pH 7.5, 50 mM NaCl, 1 mM DTT, 4% glycerol, room temperature, 30 min; GST-TFs on glutathione beads, 16-mer random dsDNA library, 0.1% formaldehyde crosslink after washing; high values mean tight binding
The target of one assay is T1, FEV (Homo sapiens, UniProt Q99581 1-238).
T1 sequence: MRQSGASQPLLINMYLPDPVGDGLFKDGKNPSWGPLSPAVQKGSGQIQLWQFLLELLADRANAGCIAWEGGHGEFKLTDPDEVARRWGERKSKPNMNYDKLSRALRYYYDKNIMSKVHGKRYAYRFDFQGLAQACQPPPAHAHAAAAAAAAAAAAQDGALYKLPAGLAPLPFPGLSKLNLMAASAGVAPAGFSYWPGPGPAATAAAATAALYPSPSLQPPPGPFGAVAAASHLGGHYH
The settings on record: protein: recombinant; tags: N-terminal GST; dsDNA, one strand shown. A digest of the protocol: (§1)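 Binding signal is each hexamer's read frequency for a factor divided by its frequency in the tag-only sample. The factors were GST-fused human transcription factors from yeast, captured on glutathione beads, DNA-barcoded and pooled with that sample. Pools were incubated with 200 nmole of a random double-stranded 16-mer DNA library in Tris/NaCl/DTT/glycerol buffer at room temperature for 30 min, then washed, crosslinked with 0.1% formaldehyde, proximity-ligated with BsaI/T4 ligase (1 h, 37 °C), PCR-amplified and sequenced on an Illumina NextSeq500.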

For a further assay, the target named is ETV5 (Homo sapiens, UniProt P41161 1-510). The following applies: protein: recombinant; tags: N-terminal GST; dsDNA, one strand shown. The method in brief:
as §1

The target in another assay is HSF1 (Homo sapiens, UniProt Q00613 1-529). The settings on record: protein: recombinant; tags: N-terminal GST; chain copies: 3; dsDNA, one strand shown. A digest of the protocol:
as §1

The next assay deals with T2, SPIC (Homo sapiens, UniProt Q8N5J4 1-248).
T2 sequence: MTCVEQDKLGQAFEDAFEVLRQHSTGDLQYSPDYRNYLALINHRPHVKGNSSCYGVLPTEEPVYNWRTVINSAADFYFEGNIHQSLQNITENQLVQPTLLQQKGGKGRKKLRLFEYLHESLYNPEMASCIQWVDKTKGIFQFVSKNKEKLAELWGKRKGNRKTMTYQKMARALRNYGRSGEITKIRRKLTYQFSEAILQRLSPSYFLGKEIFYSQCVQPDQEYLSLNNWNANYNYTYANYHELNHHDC
The following applies: protein: recombinant; tags: N-terminal GST; dsDNA, one strand shown. The method in brief: as §1

The target of the next assay is ELF4 (Homo sapiens, UniProt Q99607 1-663). The following applies: protein: recombinant; tags: N-terminal GST; dsDNA, one strand shown. The method in brief:
as §1

In another assay the target is T3, ELK4 (Homo sapiens, UniProt P28324-2 1-405).
T3 sequence: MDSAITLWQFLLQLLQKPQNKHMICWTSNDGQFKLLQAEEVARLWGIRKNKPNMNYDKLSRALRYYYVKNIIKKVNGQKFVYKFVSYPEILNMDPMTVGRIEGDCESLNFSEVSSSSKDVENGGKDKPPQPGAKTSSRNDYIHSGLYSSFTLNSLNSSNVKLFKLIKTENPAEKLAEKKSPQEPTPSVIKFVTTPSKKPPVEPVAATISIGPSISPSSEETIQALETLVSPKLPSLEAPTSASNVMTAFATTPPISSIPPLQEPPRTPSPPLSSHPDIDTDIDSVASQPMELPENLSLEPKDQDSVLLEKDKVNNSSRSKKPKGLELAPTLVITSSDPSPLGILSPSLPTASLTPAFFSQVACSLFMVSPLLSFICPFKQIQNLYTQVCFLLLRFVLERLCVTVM
The settings on record: protein: recombinant; tags: N-terminal GST; dsDNA, one strand shown. The method in brief:
as §1

The target in another assay is T4, ETV2 (Homo sapiens, UniProt O00321 1-342).
T4 sequence: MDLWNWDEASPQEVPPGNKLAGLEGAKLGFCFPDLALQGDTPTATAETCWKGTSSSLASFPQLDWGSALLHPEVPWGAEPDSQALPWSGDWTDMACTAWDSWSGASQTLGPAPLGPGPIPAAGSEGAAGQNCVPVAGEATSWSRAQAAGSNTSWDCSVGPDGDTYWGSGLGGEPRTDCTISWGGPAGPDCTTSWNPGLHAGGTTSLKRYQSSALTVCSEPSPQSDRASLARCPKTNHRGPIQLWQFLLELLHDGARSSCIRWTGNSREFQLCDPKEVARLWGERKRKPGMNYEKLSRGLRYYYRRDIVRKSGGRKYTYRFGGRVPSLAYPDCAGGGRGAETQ
The following applies: protein: recombinant; tags: N-terminal GST; dsDNA, one strand shown. The method in brief: as §1

Another assay deals with T5, ELF3 (Homo sapiens, UniProt P78545 1-371).
T5 sequence: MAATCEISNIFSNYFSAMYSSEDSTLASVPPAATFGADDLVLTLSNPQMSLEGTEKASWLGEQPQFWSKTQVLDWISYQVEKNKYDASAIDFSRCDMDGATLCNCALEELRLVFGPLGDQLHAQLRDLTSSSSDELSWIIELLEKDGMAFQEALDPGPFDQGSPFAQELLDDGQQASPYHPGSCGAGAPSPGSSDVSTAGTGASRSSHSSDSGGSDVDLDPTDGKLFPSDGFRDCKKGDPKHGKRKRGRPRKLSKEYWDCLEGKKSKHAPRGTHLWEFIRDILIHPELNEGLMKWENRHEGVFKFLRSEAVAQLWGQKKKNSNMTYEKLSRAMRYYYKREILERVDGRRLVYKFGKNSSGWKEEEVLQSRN
The following applies: protein: recombinant; tags: N-terminal GST; dsDNA, one strand shown. A digest of the protocol: as §1

The next assay concerns the target CRX (Homo sapiens, UniProt O43186 1-299). The following applies: protein: recombinant; tags: N-terminal GST; dsDNA, one strand shown. The method in brief: as §1
A further assay addresses ETV1 (Homo sapiens, UniProt P50549 1-477). The following applies: protein: recombinant; tags: N-terminal GST; dsDNA, one strand shown. A digest of the protocol: as §1
The target of the next assay is T6, ERF (Homo sapiens, UniProt P50548 1-548).
T6 sequence: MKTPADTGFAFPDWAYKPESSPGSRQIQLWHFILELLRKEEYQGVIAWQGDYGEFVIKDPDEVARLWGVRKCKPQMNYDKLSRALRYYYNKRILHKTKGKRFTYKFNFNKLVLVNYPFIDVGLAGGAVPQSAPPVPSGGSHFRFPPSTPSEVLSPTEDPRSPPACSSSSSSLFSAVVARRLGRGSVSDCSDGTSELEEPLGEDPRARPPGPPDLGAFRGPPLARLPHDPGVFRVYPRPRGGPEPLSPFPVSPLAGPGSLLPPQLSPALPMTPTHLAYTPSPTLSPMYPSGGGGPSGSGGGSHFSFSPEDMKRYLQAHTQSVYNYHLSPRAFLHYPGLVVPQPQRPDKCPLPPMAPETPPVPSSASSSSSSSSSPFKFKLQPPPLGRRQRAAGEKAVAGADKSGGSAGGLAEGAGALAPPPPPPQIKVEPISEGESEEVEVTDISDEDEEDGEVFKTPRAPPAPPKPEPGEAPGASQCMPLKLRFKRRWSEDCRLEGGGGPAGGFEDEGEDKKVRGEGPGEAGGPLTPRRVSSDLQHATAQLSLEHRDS
The settings on record: protein: recombinant; tags: N-terminal GST; dsDNA, one strand shown. A digest of the protocol:
as §1

In a further assay the target is T7, ETV3L (Homo sapiens, UniProt Q6ZN32 1-361).
T7 sequence: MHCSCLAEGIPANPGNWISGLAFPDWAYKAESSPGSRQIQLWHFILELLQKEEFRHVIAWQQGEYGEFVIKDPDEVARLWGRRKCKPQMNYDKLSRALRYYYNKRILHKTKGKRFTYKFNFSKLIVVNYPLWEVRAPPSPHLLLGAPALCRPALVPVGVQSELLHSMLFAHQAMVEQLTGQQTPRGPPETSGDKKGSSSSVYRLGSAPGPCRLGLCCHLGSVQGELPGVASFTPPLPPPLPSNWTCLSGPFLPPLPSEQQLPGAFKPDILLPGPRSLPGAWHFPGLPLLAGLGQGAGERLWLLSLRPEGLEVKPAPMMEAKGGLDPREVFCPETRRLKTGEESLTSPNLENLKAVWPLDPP
The settings on record: protein: recombinant; tags: N-terminal GST; dsDNA, one strand shown. A digest of the protocol: as §1

Another assay addresses T8, ETS2 (Homo sapiens, UniProt P15036 1-469).
T8 sequence: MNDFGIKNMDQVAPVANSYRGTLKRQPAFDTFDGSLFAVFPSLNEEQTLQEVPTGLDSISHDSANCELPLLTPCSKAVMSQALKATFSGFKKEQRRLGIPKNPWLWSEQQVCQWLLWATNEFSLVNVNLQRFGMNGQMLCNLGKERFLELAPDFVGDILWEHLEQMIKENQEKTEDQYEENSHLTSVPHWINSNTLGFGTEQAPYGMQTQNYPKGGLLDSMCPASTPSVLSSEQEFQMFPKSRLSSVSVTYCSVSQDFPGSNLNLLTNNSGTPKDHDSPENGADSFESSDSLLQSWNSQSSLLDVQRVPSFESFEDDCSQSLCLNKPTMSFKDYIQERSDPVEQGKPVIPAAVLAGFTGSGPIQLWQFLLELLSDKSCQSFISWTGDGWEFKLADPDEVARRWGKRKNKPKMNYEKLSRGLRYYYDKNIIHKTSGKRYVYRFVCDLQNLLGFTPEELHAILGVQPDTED
The following applies: protein: recombinant; tags: N-terminal GST; dsDNA, one strand shown. The method in brief: as §1

In another assay the target is T9, SPDEF (Homo sapiens, UniProt O95238 1-335).
T9 sequence: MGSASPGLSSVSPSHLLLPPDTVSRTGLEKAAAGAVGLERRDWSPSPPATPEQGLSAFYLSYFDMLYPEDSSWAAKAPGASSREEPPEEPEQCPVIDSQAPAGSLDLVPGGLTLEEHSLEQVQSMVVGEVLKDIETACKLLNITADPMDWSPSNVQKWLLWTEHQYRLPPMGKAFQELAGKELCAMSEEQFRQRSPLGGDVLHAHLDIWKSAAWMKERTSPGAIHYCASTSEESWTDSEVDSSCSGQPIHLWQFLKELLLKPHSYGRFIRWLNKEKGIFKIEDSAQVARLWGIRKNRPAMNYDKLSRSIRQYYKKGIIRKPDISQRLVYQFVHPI
The following applies: protein: recombinant; tags: N-terminal GST; dsDNA, one strand shown. The method in brief:
as §1

The target in another assay is T10, ETV7 (Homo sapiens, UniProt Q9Y603 1-341).
T10 sequence: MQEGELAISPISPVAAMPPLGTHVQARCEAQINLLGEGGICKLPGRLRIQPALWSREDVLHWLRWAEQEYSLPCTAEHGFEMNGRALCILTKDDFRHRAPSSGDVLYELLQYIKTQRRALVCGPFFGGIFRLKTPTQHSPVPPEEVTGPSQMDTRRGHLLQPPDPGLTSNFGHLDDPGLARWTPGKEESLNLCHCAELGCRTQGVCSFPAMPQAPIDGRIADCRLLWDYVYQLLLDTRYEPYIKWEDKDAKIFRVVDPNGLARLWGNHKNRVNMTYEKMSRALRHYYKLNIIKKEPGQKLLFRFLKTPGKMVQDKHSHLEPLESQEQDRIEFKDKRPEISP
The following applies: protein: recombinant; tags: N-terminal GST; dsDNA, one strand shown. A digest of the protocol:
as §1

For a further assay, the target named is T11, ELF5 (Homo sapiens, UniProt Q9UKW6-2 1-255).
T11 sequence: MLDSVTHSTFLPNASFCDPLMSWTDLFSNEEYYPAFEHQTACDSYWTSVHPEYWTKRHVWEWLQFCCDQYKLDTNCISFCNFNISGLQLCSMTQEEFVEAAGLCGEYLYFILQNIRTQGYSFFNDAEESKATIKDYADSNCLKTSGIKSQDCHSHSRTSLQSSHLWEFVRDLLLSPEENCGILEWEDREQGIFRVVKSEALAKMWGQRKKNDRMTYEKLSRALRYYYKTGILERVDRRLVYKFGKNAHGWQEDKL
The settings on record: protein: recombinant; tags: N-terminal GST; dsDNA, one strand shown. The method in brief: as §1

In the next assay the target is T12, ETV3 (Homo sapiens, UniProt P41162-2 1-143).
T12 sequence: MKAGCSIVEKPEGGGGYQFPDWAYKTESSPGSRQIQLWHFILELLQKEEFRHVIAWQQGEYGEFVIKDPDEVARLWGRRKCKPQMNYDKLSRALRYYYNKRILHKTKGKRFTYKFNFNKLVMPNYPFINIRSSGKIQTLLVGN
The following applies: protein: recombinant; tags: N-terminal GST; dsDNA, one strand shown. The method in brief: as §1

The target in a further assay is ETV6 (Homo sapiens, UniProt P41212 1-452). The following applies: protein: recombinant; tags: N-terminal GST; dsDNA, one strand shown. The method in brief:
as §1

Chain of ETV5 (P41161 whole entry): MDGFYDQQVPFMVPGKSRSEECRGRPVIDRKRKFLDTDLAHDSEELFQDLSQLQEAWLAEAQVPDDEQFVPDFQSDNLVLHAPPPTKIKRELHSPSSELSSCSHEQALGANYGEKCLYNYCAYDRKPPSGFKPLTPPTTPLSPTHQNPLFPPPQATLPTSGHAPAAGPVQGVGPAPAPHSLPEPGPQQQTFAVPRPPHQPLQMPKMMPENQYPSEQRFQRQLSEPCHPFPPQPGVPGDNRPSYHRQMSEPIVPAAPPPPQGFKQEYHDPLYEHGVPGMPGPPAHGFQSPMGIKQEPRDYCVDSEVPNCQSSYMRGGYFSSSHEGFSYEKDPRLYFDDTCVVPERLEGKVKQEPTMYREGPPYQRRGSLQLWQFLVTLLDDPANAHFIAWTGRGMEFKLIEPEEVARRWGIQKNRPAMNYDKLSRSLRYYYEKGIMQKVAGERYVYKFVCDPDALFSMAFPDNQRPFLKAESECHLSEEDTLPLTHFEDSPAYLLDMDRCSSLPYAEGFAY
Chain of ELF4 (Q99607 whole entry): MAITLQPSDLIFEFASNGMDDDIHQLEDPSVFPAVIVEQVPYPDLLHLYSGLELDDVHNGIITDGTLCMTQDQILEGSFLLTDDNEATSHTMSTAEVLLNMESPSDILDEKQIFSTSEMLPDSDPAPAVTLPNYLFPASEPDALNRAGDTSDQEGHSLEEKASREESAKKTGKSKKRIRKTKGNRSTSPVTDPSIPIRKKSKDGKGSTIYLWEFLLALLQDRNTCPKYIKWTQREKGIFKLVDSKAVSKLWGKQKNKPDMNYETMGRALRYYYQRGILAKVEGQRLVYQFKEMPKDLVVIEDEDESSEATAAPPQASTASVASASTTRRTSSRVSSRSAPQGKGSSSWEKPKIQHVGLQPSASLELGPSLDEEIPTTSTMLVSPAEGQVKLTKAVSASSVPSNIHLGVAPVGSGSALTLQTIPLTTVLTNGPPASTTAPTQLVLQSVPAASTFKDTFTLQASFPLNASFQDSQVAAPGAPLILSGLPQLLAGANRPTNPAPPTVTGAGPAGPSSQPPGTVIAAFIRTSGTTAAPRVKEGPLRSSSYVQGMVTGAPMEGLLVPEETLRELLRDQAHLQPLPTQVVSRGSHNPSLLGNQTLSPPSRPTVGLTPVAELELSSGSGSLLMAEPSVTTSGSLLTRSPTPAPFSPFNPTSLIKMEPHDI
Chain of ETV6 (P41212 whole entry): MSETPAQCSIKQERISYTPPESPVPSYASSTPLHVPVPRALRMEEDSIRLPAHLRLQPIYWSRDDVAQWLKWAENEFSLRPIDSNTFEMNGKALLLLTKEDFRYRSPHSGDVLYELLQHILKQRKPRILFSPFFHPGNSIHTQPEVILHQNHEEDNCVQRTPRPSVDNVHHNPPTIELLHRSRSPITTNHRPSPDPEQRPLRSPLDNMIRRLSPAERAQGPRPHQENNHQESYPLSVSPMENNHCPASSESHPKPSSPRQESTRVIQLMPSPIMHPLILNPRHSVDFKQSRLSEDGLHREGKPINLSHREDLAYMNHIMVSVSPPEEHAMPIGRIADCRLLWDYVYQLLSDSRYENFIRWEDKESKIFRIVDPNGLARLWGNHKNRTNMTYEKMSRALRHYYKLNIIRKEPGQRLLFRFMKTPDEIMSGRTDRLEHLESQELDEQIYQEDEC
Chain of HSF1 (Q00613 whole entry): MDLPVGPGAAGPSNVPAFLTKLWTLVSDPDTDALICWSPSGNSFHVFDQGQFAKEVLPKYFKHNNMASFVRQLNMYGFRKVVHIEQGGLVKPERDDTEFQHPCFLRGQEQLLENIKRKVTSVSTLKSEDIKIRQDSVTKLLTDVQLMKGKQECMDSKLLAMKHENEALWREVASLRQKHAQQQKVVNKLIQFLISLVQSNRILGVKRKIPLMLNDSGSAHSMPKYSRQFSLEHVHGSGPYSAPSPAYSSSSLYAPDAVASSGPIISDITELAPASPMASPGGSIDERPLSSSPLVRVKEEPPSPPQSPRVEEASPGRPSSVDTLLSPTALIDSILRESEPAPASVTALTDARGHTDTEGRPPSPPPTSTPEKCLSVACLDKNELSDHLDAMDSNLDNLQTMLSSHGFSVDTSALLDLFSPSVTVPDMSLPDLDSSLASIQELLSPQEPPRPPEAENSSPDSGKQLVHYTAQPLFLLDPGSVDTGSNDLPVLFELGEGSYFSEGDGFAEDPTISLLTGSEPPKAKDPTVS
Chain of CRX (O43186 whole entry): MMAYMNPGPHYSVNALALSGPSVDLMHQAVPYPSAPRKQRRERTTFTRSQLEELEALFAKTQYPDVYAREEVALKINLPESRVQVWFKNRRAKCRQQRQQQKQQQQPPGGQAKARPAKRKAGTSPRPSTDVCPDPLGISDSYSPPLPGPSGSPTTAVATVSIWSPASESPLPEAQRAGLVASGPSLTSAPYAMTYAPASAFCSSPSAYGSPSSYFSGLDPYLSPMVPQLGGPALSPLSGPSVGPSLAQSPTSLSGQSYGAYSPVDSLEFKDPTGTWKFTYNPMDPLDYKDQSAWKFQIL
Chain of ETV1 (P50549 whole entry): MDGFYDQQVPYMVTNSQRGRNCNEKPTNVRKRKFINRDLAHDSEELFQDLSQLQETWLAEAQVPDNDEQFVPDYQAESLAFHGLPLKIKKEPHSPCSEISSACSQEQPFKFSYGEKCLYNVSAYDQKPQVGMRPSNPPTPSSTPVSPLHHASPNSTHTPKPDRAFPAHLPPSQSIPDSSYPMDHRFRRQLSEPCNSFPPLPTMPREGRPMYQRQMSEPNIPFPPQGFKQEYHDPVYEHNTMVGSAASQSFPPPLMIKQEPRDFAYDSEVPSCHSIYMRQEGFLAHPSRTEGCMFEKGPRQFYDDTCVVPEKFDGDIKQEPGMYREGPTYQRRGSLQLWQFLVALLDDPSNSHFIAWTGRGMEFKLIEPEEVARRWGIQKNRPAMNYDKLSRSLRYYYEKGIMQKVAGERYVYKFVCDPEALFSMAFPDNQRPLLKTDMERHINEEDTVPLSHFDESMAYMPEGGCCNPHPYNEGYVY

With CTCACA, the binding signal was 1.44 fold enrichment (6-mer frequency, TF over GST control) in the assay with FEV; 1.31 fold enrichment (6-mer frequency, TF over GST control) in the assay with ETV5; 1.08 fold enrichment (6-mer frequency, TF over GST control) with HSF1; 1.23 fold enrichment (6-mer frequency, TF over GST control) with SPIC; 1.32 fold enrichment (6-mer frequency, TF over GST control) in the assay with ELF4; 1.34 fold enrichment (6-mer frequency, TF over GST control) in the assay with ELK4. Further, the binding signal in the assay with ETV2 is 1.35 fold enrichment (6-mer frequency, TF over GST control); with ELF3, 1.3 fold enrichment (6-mer frequency, TF over GST control); in the assay with CRX it was 1.12 fold enrichment (6-mer frequency, TF over GST control); with ETV1, 1.2 fold enrichment (6-mer frequency, TF over GST control); with ERF, 1.29 fold enrichment (6-mer frequency, TF over GST control); with ETV3L, 1.38 fold enrichment (6-mer frequency, TF over GST control). Moreover, the binding signal with ETS2 is 1.31 fold enrichment (6-mer frequency, TF over GST control); with SPDEF, 1.33 fold enrichment (6-mer frequency, TF over GST control); with ETV7 it was 1.24 fold enrichment (6-mer frequency, TF over GST control); in the assay with ELF5 it was 1.31 fold enrichment (6-mer frequency, TF over GST control); with ETV3 it was 1.3 fold enrichment (6-mer frequency, TF over GST control); with ETV6, 1.24 fold enrichment (6-mer frequency, TF over GST control).
